Screen size: about 300,000 compounds; about 2,400 (0.8%) were called active. The full list was thinned out, with actives kept by preference. Unmarked numbers belong to inactive results.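 The calls were made as follows: active = Every replicate reaches about 75%, or at least half do and their mean reaches it too (limit read from the data); inconclusive = At least half of replicates reach the limit but their mean does not; inactive = Under half of replicates reach the limit.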
Assay: inhibitors of cytokine-induced beta cell apoptosis, primary screen, luminescence (AID 435005);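 also: 0% = cytokine-treated negative control wells and 100% = positive control rescue; higher means more ATP so stronger rescue from cytokine killing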
Settings: INS-1E cytokine-induced death, ATP luminescence, 48 h; stronger effect = higher value; percent of positive-control rescue, neutral wells zero; concentration not given here
Work on `S=c1[nH]nc(-c2cc(-c3ccccc3)n[nH]2)n1/N=C/c1c2ccccc2cc2ccccc12` yielded a protection from apoptosis of 10.1%. `O=C(CCCOc1ccccc1)NNC(=O)c1ccc(Cl)cc1` gave a protection from apoptosis of -1.22%. Compound `NC(=O)C1CCN(C(=O)c2ccc(F)c(S(=O)(=O)N3CCOCC3)c2)CC1` has a protection from apoptosis of 0.339%. In the case of `COc1ccc(CNC(=O)COC(=O)C(CCSC)N2C(=O)c3ccccc3C2=O)cc1` (centres undefined), the protection from apoptosis is reported as -1.57%. Work on `O=C(Cc1ccc2c(c1)CCCC2)Nc1ccccc1Cl` yielded a protection from apoptosis of 9.68%. For `Cc1ccc(NC(=O)/C(=C/c2ccc([N+](=O)[O-])cc2)NC(=O)c2ccccc2)cc1`, the protection from apoptosis was -0.596%. `O=C(COC(=O)COc1cccc(F)c1)NCC1CCCCC1` showed a protection from apoptosis of -3.55%. `C/C(CC(=O)Nc1ccc(N(C)C)cc1)=N\NC(=O)c1ccccc1F` gave a protection from apoptosis of 1.37%. In the case of `Cc1ccc2nc(-c3ccc(NC(=O)c4cccnc4)cc3)oc2c1`, the protection from apoptosis is reported as 106% (active). Work on `COc1ccc(NC(=O)CNc2cc(S(=O)(=O)N3CCOCC3)ccc2N2CCOCC2)c(OC)c1` yielded a protection from apoptosis of -2.12%. Work on `C/C(=N\NS(=O)(=O)c1ccccc1)c1c(O)cc(C)oc1=O` yielded a protection from apoptosis of -4%. With `CCC(CO)Oc1cc(NC(=O)c2ccc(Cl)cc2)c2ncn(C(C)C)c2c1` (centres undefined) the protection from apoptosis was 2.88%. Work on `CCCOc1ccc(Cc2c(O)nc(SC)[nH]c2=O)cc1C` yielded a protection from apoptosis of -2.93%. With `Cc1ccc(C2CC(c3cccc(C)c3)n3nc(N)nc3N2)cc1` (centres undefined) the protection from apoptosis was 101% (active). With `CCN(CC)c1ccc(/C=N/Nc2nc(C)cc(C)n2)c(O)c1` the protection from apoptosis was 81.7% (active). `CC(NC(=O)COC(=O)c1ccc2ccccc2n1)c1ccccc1` (centres undefined) showed a protection from apoptosis of -4.86%. With `COc1ccc(S(=O)(=O)N(C)C[C@@H]2Oc3ccc(NC(=O)Nc4c(C)noc4C)cc3C(=O)N([C@H](C)CO)C[C@@H]2C)cc1` the protection from apoptosis was 4.1%. Compound `CC(C)n1cnc2c(NCc3ccccc3)cc(OCC3CCN(C)CC3)cc21` has a protection from apoptosis of -8.55%. `CC(CNC(=O)Cn1cnc2c(OCc3ccccc3)ncnc21)c1ccccc1` (centres undefined) showed a protection from apoptosis of 0.936%. In the case of `C/C(=N\NC(=O)Cc1ccc(Br)cc1)c1cccnc1`, the protection from apoptosis is reported as -3.84%. Work on `Cc1cccc(-n2ncc3c(=O)[nH]c(SCC(=O)Nc4cc(C)on4)nc32)c1` yielded a protection from apoptosis of 1.12%. `O=C(Nc1ccccc1Cl)Nc1cccc2cccnc12` showed a protection from apoptosis of 15.9%. In the case of `COc1ccc(S(=O)(=O)Nc2ccc3oc(C)c(C(C)=O)c3c2)cc1`, the protection from apoptosis is reported as 87.4% (active). Compound `COC(=O)[C@]1(Cc2ccccc2)N[C@H](CN(C)S(=O)(=O)c2ccc(OC(F)(F)F)cc2)[C@@H]2C(=O)N(C)C(=O)[C@@H]21` has a protection from apoptosis of -3.66%. In the case of `C[C@H](CO)N1C[C@H](C)[C@@H](CN(C)C(=O)NC2CCCCC2)Oc2ccc(NC(=O)c3ccncc3)cc2C1=O`, the protection from apoptosis is reported as -8.1%. In the case of `N#Cc1cc([N+](=O)[O-])ccc1NC(=O)COC(=O)c1cnccn1`, the protection from apoptosis is reported as -1.22%. `COc1ccc(S(=O)(=O)/N=C2\C=C(NS(=O)(=O)c3ccccc3)C(=O)c3ccccc32)cc1` showed a protection from apoptosis of 1.27%. For `COc1cc(OC)c(N2CC(C(=O)Nc3cc(Cl)ccc3N3CCOCC3)CC2=O)cc1Cl` (centres undefined), the protection from apoptosis was 26.3%. `O=[N+]([O-])c1ccc(O)c(/C=N/Nc2ccccc2[N+](=O)[O-])c1` showed a protection from apoptosis of 36.9%. Compound `CC(C)c1ccc(Cc2nnc(NCCCO)[nH]c2=O)cc1` has a protection from apoptosis of -1.74%. For `Cn1cncc1C#Cc1c(-c2ccsc2)sc2ccccc12`, the protection from apoptosis was -6.24%. For `CCC(CO)Oc1cc(NCc2ccccc2)c2ncn(C3CCCC3)c2c1` (centres undefined), the protection from apoptosis was -4.59%. In the case of `COc1cnc(-c2ccccn2)nc1Oc1ccc(C(C)(C)C)cc1`, the protection from apoptosis is reported as 97.3% (active). Compound `O=C(COC(=O)c1n[nH]c2ccccc12)Nc1ccccc1Br` has a protection from apoptosis of 2.52%. `O=C1N[C@H](Cc2c[nH]c3ccccc23)COC(=O)[C@H](Cc2ccc(F)cc2)C/C=C\C[C@H]1CC(=O)N(CCO)Cc1ccccc1` gave a protection from apoptosis of -0.37%. Work on `Cc1occc1C(=O)N/N=C/c1ccc(-c2cccc([N+](=O)[O-])c2)o1` yielded a protection from apoptosis of 4.96%. Compound `Cc1cccc(N=C2NN=C(c3c[nH]c4ccccc34)CS2)c1` has a protection from apoptosis of 22.1%. For `COC(=O)c1ccc(NC(=O)c2ccccc2NS(=O)(=O)c2ccccc2)cc1`, the protection from apoptosis was 32.1%. `CN(c1ccccc1)S(=O)(=O)c1cccc(NC(=O)Cc2ccc(Cl)cc2)c1` gave a protection from apoptosis of 14.2%. Work on `COc1cccc(NC(=O)NCc2ccc(F)cc2)c1` yielded a protection from apoptosis of -3.25%. For `COc1ccc(Sc2nc(-c3ccccc3)ncc2OC)cc1`, the protection from apoptosis was -2.84%. For `CC(=O)NCC(=O)NC1CCCc2c1cnn2-c1ccccc1F` (centres undefined), the protection from apoptosis was -7.28%. Work on `Cc1noc(C)c1NC(=O)Nc1cccc2c1O[C@H](CN(C)S(=O)(=O)c1c(C)noc1C)[C@@H](C)CN([C@H](C)CO)C2=O` yielded a protection from apoptosis of 1.37%. `Cc1cccc(C(=O)N[C@H](C(=O)NCc2cccs2)C(C)C)c1` showed a protection from apoptosis of 3.35%. In the case of `Cc1ccc(OCCCn2c(=O)oc3ccccc32)cc1`, the protection from apoptosis is reported as 1.16%. Work on `CC1(C)CC[C@@]2(C(=O)O)C(C1)C1=CCC3[C@@]4(C)CC[C@H](O)C(C)(C)C4CC[C@@]3(C)[C@]1(C)C[C@H]2O` (some centres undefined) yielded a protection from apoptosis of 22.4%. `CC[C@@H]1CCCCc2ccccc2[C@@H](C(=O)C[C@H](O)CC(C)=O)OC1=O` gave a protection from apoptosis of -2.96%. Work on `Cc1cc(C)nc(N/N=C/c2ccncc2)n1` yielded a protection from apoptosis of -0.736%. `COc1cc(C(=O)OCc2cc(=O)n3ccsc3n2)ccc1OC(C)C` showed a protection from apoptosis of -0.396%. `CC(C)OCCCNC(=O)c1cc(Sc2ccc(F)cc2)nc2ccccc12` gave a protection from apoptosis of 0.00619%. In the case of `c1ccc2cc(CCCc3cc4ccccc4cn3)ncc2c1`, the protection from apoptosis is reported as -10.4%. With `Cc1ccc(C(=O)Nc2ccc3c(c2)OCCO3)cc1S(=O)(=O)N1CCOCC1` the protection from apoptosis was 10.2%. `Cc1c(Cl)c([N+](=O)[O-])nn1CCCC(=O)Nc1cc(Cl)ccc1Cl` showed a protection from apoptosis of 5.23%. In the case of `O=C(COC(=O)c1ccc(F)cc1)NCC1COc2ccccc2O1` (centres undefined), the protection from apoptosis is reported as -5.32%. Work on `COc1ccc(C)cc1NC(=O)c1cc(-c2ccccc2)nc2c1cnn2C(C)C` yielded a protection from apoptosis of 15.6%. In the case of `CC(=O)Nc1ccc(S(=O)(=O)Nc2ccc(N3CCCCC3)cc2)cc1`, the protection from apoptosis is reported as 119% (active). With `O=C(Nc1nc2c(F)cc(F)cc2s1)C1COc2ccccc2O1` (centres undefined) the protection from apoptosis was 8.45%. In the case of `CC(C)(C)Nc1nc(-c2ccccn2)nc2ccccc12`, the protection from apoptosis is reported as 118% (active). `C[C@H]1COC(=O)[C@H](CC(=O)OC(C)(C)C)C/C=C\C[C@@H](CC(=O)N[C@H](CO)Cc2ccccc2)C(=O)N1` gave a protection from apoptosis of 0.417%. In the case of `Cc1ccc(OCC(=O)Nc2ccccc2C(=O)NC2CC2)cc1`, the protection from apoptosis is reported as -2.93%. Compound `COc1ccc(C(=O)NCC(=O)N/N=C/c2ccc([N+](=O)[O-])o2)cc1OC` has a protection from apoptosis of -11.1%. For `COc1cc(CC(=O)Nc2nc(-c3ccc(F)c(F)c3)cs2)cc(OC)c1OC`, the protection from apoptosis was 92.9% (active). With `COc1ccc(CC(=O)Nc2nc(-c3ccc(F)c(F)c3)cs2)cc1OC` the protection from apoptosis was 97.5% (active). In the case of `O=C(NC(Nc1nc2ccc([N+](=O)[O-])cc2s1)(C(F)(F)F)C(F)(F)F)c1ccccc1`, the protection from apoptosis is reported as 118% (active). `CCOc1ccc2nc(NC(=O)c3cc([N+](=O)[O-])ccc3N3CCOCC3)sc2c1` gave a protection from apoptosis of 32.1%. For `Cc1cccc(-c2nc(Nc3ccc(O)cc3)c3ccccc3n2)c1`, the protection from apoptosis was -3.47%. `O=C(NCCCN1CCOCC1)c1cn(-c2ccccc2)nc1-c1ccc(F)cc1` gave a protection from apoptosis of -0.73%. `CCCN(CC(=O)NC(=O)NC1CCCCC1)CC(=O)Nc1cc(Cl)ccc1Cl` gave a protection from apoptosis of -6.07%. With `CCCSc1ccc([C@H]2N[C@@](Cc3ccccc3)(C(=O)OC)[C@H]3C(=O)N(C)C(=O)[C@@H]23)cc1` the protection from apoptosis was -4.97%. In the case of `CCCCNc1c(-c2ccc(OC)c(Sc3ccc(OC)cc3)c2)nc2ccc(Cl)cn12`, the protection from apoptosis is reported as 16.9%. With `CC(C)c1ccc(NC(=O)COC(=O)c2ccc(CN3CCCC3=O)cc2)cc1` the protection from apoptosis was 3.42%. With `CCN(CC)CCOc1ccc2c(c1)C(=NNC(=O)c1ccccn1)c1cc(OCCN(CC)CC)ccc1-2` the protection from apoptosis was 107% (active). Work on `CCOc1ccc(NC(=O)c2ccccc2NS(C)(=O)=O)cc1` yielded a protection from apoptosis of 0.287%. `CC(Sc1ccccc1F)C(=O)Nc1cccc(S(=O)(=O)N2CCOCC2)c1` (centres undefined) showed a protection from apoptosis of -3.25%. `O=S(=O)(c1ccc(SCc2ccc(Br)cc2)nc1)N1CCOCC1` showed a protection from apoptosis of -8.12%. In the case of `Clc1cccc(N=C2NN=C(c3ccc4c(c3)OCCO4)CS2)c1`, the protection from apoptosis is reported as 83.6% (active). In the case of `Oc1ccc2ccccc2c1N=Nc1nccs1`, the protection from apoptosis is reported as 83.9% (active). With `CC(C)CC[n+]1ccn(C2=C([O-])c3ccccc3C(=O)/C2=N\S(=O)(=O)c2ccccc2)c1` the protection from apoptosis was 95% (active). With `O=C(CN1CCc2ccccc2C1)Nc1cccc(S(=O)(=O)N2CCOCC2)c1` the protection from apoptosis was 0.0837%. With `CCCOc1ccc(Cc2c(Cl)nc(SC)nc2NC)cc1` the protection from apoptosis was 82.7% (active). `Cc1ccc(SCc2c(C(=O)N/N=C/c3cccnc3)nnn2-c2nonc2N)cc1` showed a protection from apoptosis of -3.56%. In the case of `COc1ccc(N(C(=O)c2cccnc2)S(=O)(=O)c2ccc(OC)c(OC)c2)cc1`, the protection from apoptosis is reported as -3.31%. Compound `COc1ccc(S(=O)(=O)N2CCN(CC(=O)N3CCOCC3)CC2)cc1OC` has a protection from apoptosis of -2.22%. For `c1ccc(NCc2cccc3ccccc23)nc1`, the protection from apoptosis was -6.69%. Compound `COc1cc(OC)cc(C(=O)NNC(=O)Cc2cccs2)c1` has a protection from apoptosis of -2.67%. For `O=C(COc1ccccc1F)NNC(=O)c1cc(Br)ccc1Cl`, the protection from apoptosis was 4.16%. Work on `CC(OC(=O)c1ccc([N+](=O)[O-])cc1)C(=O)NCC1CCCCC1` (centres undefined) yielded a protection from apoptosis of -1.81%. For `COc1ccc(C(=O)NCC(=O)N/N=C/c2ccc([N+](=O)[O-])s2)cc1OC`, the protection from apoptosis was 91.3% (active). With `O=C1/C(=C\c2cccnc2)CN(Cc2ccccc2)C/C1=C\c1cccnc1` the protection from apoptosis was 83.8% (active).

Source: PubChem BioAssay AID435005 (Broad Institute, 2010)
